Assay [1] in a line: antimalarial activity against Dd2 strain (AID 2302;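 active means growth inhibition above 50% at the single 2 µM test dose, taken to imply half-maximal potency below 2 µM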;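 further: 0% = DMSO untreated growth and 100% = chloroquine plus artemisinin killed control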). The note with it: P. falciparum Dd2 in RBCs, LDH growth readout, 72 h; at 2 µM; stronger effect = higher value.
A short description of assay [2]: human hepatoma cell viability loss – ATP luminescence, cytotoxicity control for P. falciparum antimalarial project, primary screen (AID 2303;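 active means inhibition above 50%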;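 further: 0% = DMSO wells and 100% = digitonin-killed cells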). The note with it: HepG2 viability, 24-48 h, at 10 µM, stronger effect = higher value.
Assay [3] deals with L-lactate dehydrogenase (Plasmodium falciparum (isolate CDC / Honduras)) (UniProt Q27743). In words: PfLDH activity inhibition – cell lysate, 3D7 strain, counter-screen for P. falciparum growth inhibition project (AID 2304).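 Further: 0% = vehicle and 100% = reference inhibitor.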 The following applies: P. falciparum 3D7 crude extract, LDH APAD/NBT absorbance; at 2 µM; stronger effect = higher value. In general terms: Counterscreens check selectivity or assay interference.
Chain of L-lactate dehydrogenase (Plasmodium falciparum (isolate CDC / Honduras)) (Q27743 whole entry, looked up): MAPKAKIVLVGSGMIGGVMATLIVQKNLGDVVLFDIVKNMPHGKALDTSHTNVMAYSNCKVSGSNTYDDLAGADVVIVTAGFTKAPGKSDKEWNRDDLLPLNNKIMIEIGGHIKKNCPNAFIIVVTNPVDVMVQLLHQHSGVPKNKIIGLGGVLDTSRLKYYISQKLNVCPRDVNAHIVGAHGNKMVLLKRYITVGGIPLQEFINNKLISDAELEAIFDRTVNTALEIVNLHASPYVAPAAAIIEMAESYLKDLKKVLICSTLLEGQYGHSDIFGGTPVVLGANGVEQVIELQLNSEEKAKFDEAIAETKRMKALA

A short description of assay [4]: inhibition of 3D7 malaria parasite growth – strain 3D7 (AID 2306).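 Further: 0% = DMSO wells and 100% = chloroquine plus artemisinin control wells.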 The following applies: P. falciparum 3D7 erythrocytic growth, LDH absorbance, 72 h; at 2 µM; stronger effect = higher value.
The target of assay [5] is Calcium-dependent protein kinase 1 (Plasmodium falciparum (isolate 3D7)) (UniProt P62344). In words: PfCDPK1 kinase inhibitors, biochemical, TCAMS library (AID 1159585; cut-off not given, nearly all actives have IC50 up to about 0.98 µM;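 further: inhibitors leave more ATP so luminescence rises with inhibition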). The following applies: recombinant PfCDPK1, Kinase-Glo ATP depletion luminescence. A general note: In Kinase-Glo more light means more ATP remaining.
Chain of Calcium-dependent protein kinase 1 (Plasmodium falciparum (isolate 3D7)) (P62344 whole entry, looked up): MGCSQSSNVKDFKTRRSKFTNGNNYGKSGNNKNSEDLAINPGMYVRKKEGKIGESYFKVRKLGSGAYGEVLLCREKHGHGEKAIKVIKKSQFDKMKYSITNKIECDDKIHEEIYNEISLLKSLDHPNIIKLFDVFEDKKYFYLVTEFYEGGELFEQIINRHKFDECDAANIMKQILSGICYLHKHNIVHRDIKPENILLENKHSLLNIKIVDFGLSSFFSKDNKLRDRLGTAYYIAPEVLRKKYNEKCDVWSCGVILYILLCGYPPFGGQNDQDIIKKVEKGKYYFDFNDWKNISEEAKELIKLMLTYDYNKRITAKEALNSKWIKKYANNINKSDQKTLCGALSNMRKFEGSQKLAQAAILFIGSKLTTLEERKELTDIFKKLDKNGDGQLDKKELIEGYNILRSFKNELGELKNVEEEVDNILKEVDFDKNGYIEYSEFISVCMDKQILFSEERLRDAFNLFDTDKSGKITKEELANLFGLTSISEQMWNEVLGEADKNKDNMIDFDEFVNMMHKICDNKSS
The target in assay [6] is Plasmodium falciparum protein kinase 6 (PK6, PF3D7_1337100) (UniProt Q8IDW1). In words: PfPK6 kinase inhibitors, biochemical, TCAMS library (AID 1159586). The following applies: recombinant PfPK6, Kinase-Glo ATP depletion luminescence.
Chain of Plasmodium falciparum protein kinase 6 (PK6, PF3D7_1337100) (Q8IDW1 1-305): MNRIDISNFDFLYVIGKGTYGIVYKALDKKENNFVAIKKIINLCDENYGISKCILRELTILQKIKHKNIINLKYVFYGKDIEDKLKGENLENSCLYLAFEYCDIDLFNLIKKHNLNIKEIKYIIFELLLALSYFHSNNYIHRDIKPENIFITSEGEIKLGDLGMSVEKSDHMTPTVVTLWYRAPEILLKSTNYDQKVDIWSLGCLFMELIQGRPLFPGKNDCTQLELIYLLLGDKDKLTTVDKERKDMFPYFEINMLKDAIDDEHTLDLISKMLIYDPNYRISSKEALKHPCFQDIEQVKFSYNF
Assay [7] deals with Protein kinase 7 (PK7), Plasmodium falciparum 3D7 (PF3D7_0213400) (UniProt Q7YTF7). In words: inhibition of Plasmodium PK7 catalytic activity – biochemical, TCAMS antimalarial set, Kinase-Glo luminescence (AID 1159587). The note with it: recombinant PfPK7, Kinase-Glo ATP depletion luminescence.
Chain of Protein kinase 7 (PK7), Plasmodium falciparum 3D7 (PF3D7_0213400) (Q7YTF7 1-343): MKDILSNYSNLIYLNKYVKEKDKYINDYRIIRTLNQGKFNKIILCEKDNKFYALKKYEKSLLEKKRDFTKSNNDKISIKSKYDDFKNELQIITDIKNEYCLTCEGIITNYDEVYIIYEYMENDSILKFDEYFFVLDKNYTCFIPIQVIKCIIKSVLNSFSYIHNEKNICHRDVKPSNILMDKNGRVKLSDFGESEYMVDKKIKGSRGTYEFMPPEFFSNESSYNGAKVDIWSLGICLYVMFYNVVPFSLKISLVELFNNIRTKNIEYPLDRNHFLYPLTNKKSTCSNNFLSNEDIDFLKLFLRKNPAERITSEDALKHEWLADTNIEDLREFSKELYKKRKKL
For assay [8], the target named is Calcium-dependent protein kinase 4 (Plasmodium falciparum (isolate 3D7)) (UniProt Q8IBS5). Nature of the assay: PfCDPK4 kinase inhibitors, biochemical, TCAMS library (AID 1159588; cut-off not given, nearly all actives have IC50 up to about 0.91 µM). The following applies: recombinant PfCDPK4, Kinase-Glo ATP depletion luminescence.
Chain of Calcium-dependent protein kinase 4 (Plasmodium falciparum (isolate 3D7)) (Q8IBS5 whole entry, looked up): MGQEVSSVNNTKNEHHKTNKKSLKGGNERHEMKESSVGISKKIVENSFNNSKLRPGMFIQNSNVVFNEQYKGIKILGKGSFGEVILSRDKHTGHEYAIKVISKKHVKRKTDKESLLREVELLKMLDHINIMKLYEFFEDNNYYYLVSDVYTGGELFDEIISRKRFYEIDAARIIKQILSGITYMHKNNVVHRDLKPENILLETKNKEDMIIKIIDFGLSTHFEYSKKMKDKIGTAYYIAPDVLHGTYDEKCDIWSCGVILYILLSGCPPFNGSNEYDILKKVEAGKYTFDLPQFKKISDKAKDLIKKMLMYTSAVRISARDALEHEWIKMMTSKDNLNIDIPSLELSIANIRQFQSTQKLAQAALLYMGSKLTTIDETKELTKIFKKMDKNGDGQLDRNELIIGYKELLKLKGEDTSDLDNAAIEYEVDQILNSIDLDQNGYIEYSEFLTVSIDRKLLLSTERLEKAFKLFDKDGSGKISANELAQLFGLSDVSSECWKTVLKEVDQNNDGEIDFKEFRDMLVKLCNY

Each structure is given as a SMILES string. Values without a mark were called inactive. For some of these results: Potency and affinity values are given separately. Calls of active or inactive are those of the source. Unless noted, how the calls were made is not given here.

The term inhibition denotes the drop in the measured response relative to a control, in per cent.

As for `O=C(NCCCN1CCCC1=O)NCc1ccccc1`, the growth inhibition in assay [1] was 4%; in assay [4], 99% (active). Also, the inhibition in assay [2] was 8%; in assay [3], 3%. Moreover, the outcome in assay [5], in assay [6], in assay [7] and in assay [8] was inactive.

As to `FC(F)(F)c1ccc2nc(-c3ccc(-c4ccc(CNCC5CCCO5)cc4)s3)[nH]c2c1` (stereo not given), the growth inhibition in assay [1] was 98% (active); in assay [4], 101% (active). The figures for the inhibition in assay [2] and in assay [3] were 47% and -6%, respectively. Besides, the result in assay [5], in assay [6], in assay [7] and in assay [8] was inactive.

Take `COc1cc2nc(N3CCC(CNC(=O)c4ccc(-c5ccc(C(=O)N(C)C)cc5OCCO)cc4)CC3)nc(N)c2cc1OC`: the growth inhibition was 8% in assay [1] and 100% (active) in assay [4]. For the same compound, the results for the inhibition in assay [2] and in assay [3] were -7% and -1%, respectively. The outcome in assay [5], in assay [6], in assay [7] and in assay [8] was inactive.

Consider `CCCCCCCNCCNc1cc(C)nc2ccccc12`, for which the growth inhibition in assay [1] was 99% (active); in assay [4], 100% (active). Moreover, the figures for the inhibition in assay [2] and in assay [3] were 58% (active) and -4%, respectively. The outcome in assay [5], in assay [6], in assay [7] and in assay [8] was inactive.

As for `Cc1ccc(NC(=O)c2cc(S(=O)(=O)NC(C)(C)C)ccc2C)nc1`, the growth inhibition in assay [1] was 80% (active); in assay [4] it was 86% (active). Also, the inhibition in assay [2] was -1%; in assay [3], -2%. Moreover, the outcome in assay [5], in assay [6], in assay [7] and in assay [8] was inactive.

For `O=C(Nc1ccc2c(c1)CCC2)N[C@H]1CCN(Cc2ccc(OCCCN3CCCCC3)cc2)C1`, the growth inhibition in assay [1] is -2%; in assay [4], 96% (active). In addition, the inhibition in assay [2] is 9%; in assay [3], -2%. The outcome in assay [5], in assay [6], in assay [7] and in assay [8] was inactive.

Regarding `c1ccc(Oc2ccc(Nc3nncc4ccccc34)cc2)cc1`, the growth inhibition in assay [1] is 82% (active); in assay [4], 86% (active). Also, the results for the inhibition in assay [2] and in assay [3] were 20% and 1%, respectively. Further, the result in assay [5], in assay [6], in assay [7] and in assay [8] was inactive.

Turning to `COc1cc(Cc2cnc(N)nc2N)cc(OCCCCCCN2C(=O)c3ccccc3C2=O)c1OC`, the growth inhibition in assay [1] was 3%; in assay [4] it was 95% (active). Besides, the inhibition in assay [2] is 15%; in assay [3] it was 2%. For the same compound, the result in assay [5], in assay [6], in assay [7] and in assay [8] was inactive.

`CC(=O)Nc1ccc(C(=O)Nc2cccc(-c3ccc(-c4nc5c(C)cccc5[nH]4)cc3)c2)cn1`: the growth inhibition was 94% (active) in assay [1] and 100% (active) in assay [4]. Also, the inhibition was 25% in assay [2] and 4% in assay [3]. In addition, the outcome in assay [5], in assay [6], in assay [7] and in assay [8] was inactive.

With `Cc1ccn2cc(-c3ccc(NC(=O)c4ccc(Br)o4)cc3)nc2c1`, the growth inhibition in assay [1] was 41%; in assay [4] it was 98% (active). Further, the values for the inhibition in assay [2] and in assay [3] were 100% (active) and -3%, respectively. The outcome in assay [5], in assay [6], in assay [7] and in assay [8] was inactive.

With `CCc1nc(N)nc(N)c1-c1ccccc1`, the growth inhibition in assay [1] was 1%; in assay [4], 92% (active). The inhibition in assay [2] is 53% (active); in assay [3], -2%. The result in assay [5], in assay [6], in assay [7] and in assay [8] was inactive.

As for `CCCCC(N)COc1cccc2c(-c3ccncc3)c(-c3cccc(NC(=O)Nc4ccccc4)c3)nn12` (stereo not given), the values for the growth inhibition in assay [1] and in assay [4] were 82% (active) and 102% (active), respectively. Moreover, the inhibition in assay [2] is 13%; in assay [3], 0%. In addition, the outcome in assay [5], in assay [6], in assay [7] and in assay [8] was inactive.

Consider `Nc1cccc(CNCc2cccc(-c3ccc(-c4nc5ccccc5[nH]4)s3)c2)c1`, for which the growth inhibition was 90% (active) in assay [1] and 101% (active) in assay [4]. Further, the inhibition was 8% in assay [2] and -1% in assay [3]. Also, the result in assay [5], in assay [6], in assay [7] and in assay [8] was inactive.

As for `O=C(Nc1ccnc2ccccc12)NC1CCN(CCc2ccccc2)CC1`, the growth inhibition in assay [1] was 43%; in assay [4] it was 100% (active). The inhibition in assay [2] was 7%; in assay [3], -3%. Moreover, the outcome in assay [5], in assay [6], in assay [7] and in assay [8] was inactive.

`CC(C)Oc1cc(-c2ccc(S(C)(=O)=O)cc2)nc(N(Cc2cccc(F)c2F)Cc2cccc(F)c2F)n1`: the results for the growth inhibition in assay [1] and in assay [4] were 99% (active) and 101% (active), respectively. In addition, the inhibition in assay [2] is 10%; in assay [3], 4%. For the same compound, the result in assay [5], in assay [6], in assay [7] and in assay [8] was inactive.

As to `Cc1cccc2[nH]c(-c3cccc(-c4ccc(NC(=O)C(C)CN(C)C)cc4)c3)nc12` (stereo not given), the growth inhibition in assay [1] was 100% (active); in assay [4], 101% (active). Moreover, the inhibition in assay [2] was 29%; in assay [3], -3%. Besides, the outcome in assay [5], in assay [6], in assay [7] and in assay [8] was inactive.

For the compound `Cc1cccc(CN2CCCN(Cc3ccc(C(=O)Nc4ccc(C)c(F)c4)cc3)CC2)c1`, the growth inhibition in assay [1] is 3%; in assay [4], 85% (active). Moreover, the inhibition in assay [2] was 47%; in assay [3] it was -4%. Besides, the outcome in assay [5], in assay [6], in assay [7] and in assay [8] was inactive.

Consider `COC(=O)c1cc(OC)c(OC)cc1NC(=O)NC12CC3CC(CC(C3)C1)C2`, for which the growth inhibition in assay [1] was 3%; in assay [4], 94% (active). Moreover, the inhibition in assay [2] and in assay [3] was 6% throughout. The result in assay [5], in assay [6], in assay [7] and in assay [8] was inactive.

Consider `COc1cccc(NC(=O)c2cc(Br)cc(N3CCN(c4ccncc4)CC3)c2)c1`, for which the growth inhibition in assay [1] was 79% (active); in assay [4] it was 100% (active). In addition, the inhibition was 30% in assay [2] and 0% in assay [3]. The outcome in assay [5], in assay [6], in assay [7] and in assay [8] was inactive.

For `O=C(CNC(=O)c1ccc(O)cc1)Nc1ccc(-c2cccc(-c3nc4ccc(C(F)(F)F)cc4[nH]3)c2)cc1`, the growth inhibition was 47% in assay [1] and 92% (active) in assay [4]. Also, the inhibition is 26% in assay [2] and 3% in assay [3]. Besides, the outcome in assay [5], in assay [6], in assay [7] and in assay [8] was inactive.

(Values after PubChem BioAssay.)
